High-throughput results: PubChem BioAssay, several laboratories
CFTR F508del cor: correctors of CFTR F508del function in bronchial epithelial cells; CFBE cells, YFP halide quenching; stimulated with forskolin plus potentiator P3; % fluorescence drop versus neutral controls; activity (quench increase), % at 7.58 µM; hit rate 0.36% among 350,000; AID 720511;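 active = mean added fluorescence quench of at least 8% versus neutral control, with both replicates also reaching 8%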;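 note: cells transiently co-express mutant CFTR-F508del with the halide-sensitive YFP; corrector assay measuring rescue of mutant channel to the surface after 24 h compound exposure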
Jurkat NFkB inh: lowers PMA/ionomycin-induced NF-kB signal in Jurkat cells | PMA/ionomycin-induced NF-kB luciferase reporter, luminescence | inhibition, % at 4 µM | hit rate 0.53% among 330,000 | AID 435003; in the data active = inhibition above about 50%
HIF activator: HIF pathway transcriptional activation. AID 1910. U2OS HRE-luciferase reporter, luminescence; normalized: DMSO 0%, desferrioxamine 100%. activation, % at 7.5 µM (by protocol). hit rate 0.32% among 300,000;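 active = mean activation of at least 10% of the iron chelator positive control signal, with at least half of replicates also reaching 10%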
697 NFkB inh: lowers PMA/ionomycin-induced NF-kB signal in 697 B cells | hit rate 0.33% among 330,000 | AID 435022 | 697 B-cell NF-kB luciferase reporter, 16 h | inhibition, % at 4 µM; in the data active = inhibition above about 35%
Jurkat NFkB conf: lowers PMA/ionomycin-induced NF-kB signal in Jurkat cells | AID 435020 | shares compounds with Jurkat NFkB inh | hit rate 27% among 2,700 | Jurkat NF-kB luciferase, 16 h | inhibition, % at 4 µM;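 active = inhibition reaching about 45% at 4 µM in either replicate, limit read from the data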;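 note: plate controls were PMA/ionomycin stimulated DMSO wells for no effect and unstimulated DMSO wells for full effect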
An asterisk follows results filed as active. An excerpt weighted towards active compounds, which were near 0.93% of everything screened.

Results for C[C@@H]1CN([C@@H](C)CO)C(=O)c2cc(NS(=O)(=O)c3cccs3)ccc2O[C@H]1CN(C)C(=O)Nc1ccc(C(F)(F)F)cc1 ?
CFTR F508del cor: 0.6

Results for CCOc1ccc(Nc2nc(N)nc(CCl)n2)cc1 ?
CFTR F508del cor: -2.1; Jurkat NFkB inh: 58.6*; HIF activator: 3.2; 697 NFkB inh: -10.8; Jurkat NFkB conf: 10.2

What do the screens show for `CCc1ccc(OCc2n[nH]c(=S)n2Cc2ccccc2)cc1`?
CFTR F508del cor: 3.6; Jurkat NFkB inh: -6.9; HIF activator: 0.6; 697 NFkB inh: -21.1

Results for C=CCNC(=S)N/N=C(\C)c1ccccn1 ?
Jurkat NFkB inh: 78.3*; HIF activator: 13.5*; 697 NFkB inh: 24.3; Jurkat NFkB conf: 51.2*

How did C[C@H]1CN([C@@H](C)CO)S(=O)(=O)c2ccc(/C=C/c3ccccc3)cc2O[C@@H]1CN(C)C(=O)NC1CCCCC1 do in these assays?
CFTR F508del cor: 4.4

How did Cc1ccc(S(=O)(=O)/N=C2\C=C(Nc3ccc(O)cc3)C(=O)c3ccccc32)cc1 do in these assays?
Jurkat NFkB inh: 64.3*; 697 NFkB inh: 18.9; Jurkat NFkB conf: 99.3*

What do the screens show for `COc1ccc(NC(=S)NNC(=O)c2ccccc2OC(F)F)cc1`?
Jurkat NFkB inh: 52.9*; HIF activator: 0.8; 697 NFkB inh: -41.5; Jurkat NFkB conf: 26.6

What do the screens show for `Cc1ccc(-c2ccc3c(c2)O[C@@H](CN(C)C(=O)Nc2ccc(C(F)(F)F)cc2)[C@@H](C)CN([C@H](C)CO)S3(=O)=O)cc1`?
CFTR F508del cor: 1.3

Results for O=C(Nc1ccc2c(c1)CCC2)c1cccs1 ?
CFTR F508del cor: 0.8; Jurkat NFkB inh: -176.4; HIF activator: 1.4; 697 NFkB inh: -145.1; Jurkat NFkB conf: -107.8

What do the screens show for `Cc1ccc(/C=C/c2ccc(N(C)C)cc2)[n+](C)c1`?
CFTR F508del cor: 1.1; Jurkat NFkB inh: 68.5*; HIF activator: 4.7; 697 NFkB inh: 26.2; Jurkat NFkB conf: 41.0

Results for COc1ccc(C)cc1NC(=O)CSc1ccc(-c2ccccn2)nn1 ?
CFTR F508del cor: -1.8; Jurkat NFkB inh: 53.0*; HIF activator: 2.3; 697 NFkB inh: -5.2; Jurkat NFkB conf: 20.1

What do the screens show for `C[C@@H]1CCCCO[C@@H](CN(C)C(=O)CCCN(C)C)[C@H](C)CN([C@@H](C)CO)C(=O)c2cc(NC(=O)Nc3ccc(F)cc3)ccc2O1`?
CFTR F508del cor: -1.7

Results for O=C(Nc1ccc2c(c1)CCC2)Nc1ccc(F)cc1F ?
CFTR F508del cor: -2.5; Jurkat NFkB inh: -178.4; HIF activator: 2.4; 697 NFkB inh: -160.0; Jurkat NFkB conf: -66.7

Results for Cc1cc(-c2nnnn2-c2ccc(F)cc2)no1 ?
CFTR F508del cor: -1.2; Jurkat NFkB inh: 4.1; 697 NFkB inh: 24.0

What do the screens show for `CO[C@H]1CN(C)C(=O)c2cc(NC(=O)NC(C)C)ccc2OC[C@H](C)N(Cc2cncnc2)C[C@@H]1C`?
CFTR F508del cor: 1.1

Results for COc1ccc(C(=O)COC(=O)CNC(=O)c2cccc(OC(F)F)c2)cc1 ?
CFTR F508del cor: -1.2; Jurkat NFkB inh: 10.9; HIF activator: 0.2; 697 NFkB inh: 0.3

How did CSc1nccc(-c2nn(-c3ccc(C)cc3)ccc2=O)n1 do in these assays?
Jurkat NFkB inh: 57.6*; HIF activator: -0.5; 697 NFkB inh: -3.8; Jurkat NFkB conf: 48.8*

How did COc1cc(CN2CC3(CN(C(C)=O)C3)c3c([nH]c4cc(OC)ccc34)[C@H]2CO)cc(OC)c1 do in these assays?
CFTR F508del cor: -1.0

What do the screens show for `COc1ccc(S(=O)(=O)N2c3cc(C)ccc3OCC2C(C)(C)C)cc1` (stereo not drawn)?
Jurkat NFkB inh: 51.1*; HIF activator: -0.9; 697 NFkB inh: -50.4; Jurkat NFkB conf: 16.7

Results for COc1ccc(S(=O)(=O)Nc2cccc3c2O[C@H](CN(C)C(=O)NC(C)C)[C@@H](C)CN([C@@H](C)CO)C3=O)cc1 ?
CFTR F508del cor: -1.8

Results for CC=Cc1ccc2n(c1=O)C[C@@H]1[C@@H](CO)[C@H](C(=O)NCc3ccccc3)[C@H]2N1C (mixture of isomers) ?
CFTR F508del cor: 1.0

What do the screens show for `Cc1ccc(S(=O)(=O)Cc2ccc(C(=O)N3CCN(c4cccc(C)c4C)CC3)o2)cc1`?
CFTR F508del cor: 5.0; Jurkat NFkB inh: 57.5*; HIF activator: 0.2; 697 NFkB inh: -33.2; Jurkat NFkB conf: 52.2*
